PubChem BioAssay (EPA / NIEHS)
Active and inactive are the calls of the source. The calls were made as follows: active = hit-call score of the fitted dose curve at least 0.9, where 1 is the maximum; inactive = score below 0.9.

Assays:
[1] = ATG_GRE_CIS: Attagene CIS-FACTORIAL HepG2 Assay for human Glucocorticoid Response Elements (GRE) (AID 2282947); details: HepG2 GRE cis-reporter, Attagene multiplex mRNA; actives raise or lower the signal
In short: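 Read-out: fluorescent reporter-transcript fragments separated by capillary electrophoresis after RT-PCR. Transiently transfected HepG2 cells carrying cis-element-driven reporter units were dosed for 24 h; gain or loss of signal fitted against DMSO control.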

[2] = ATG_ISRE_CIS: Attagene CIS-FACTORIAL HepG2 Assay for human Interferon Regulatory Factor 1 (IRF1) binding to an Interferon-Stimulated Response Element (ISRE) (AID 2282948); details: HepG2 ISRE cis-reporter (Attagene), mRNA transcription readout; actives raise or lower the signal
In short: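 Signal reflects induction or loss of ISRE-linked reporter mRNA in transiently transfected HepG2 cells after a 24 h treatment, detected by fluorescent RT-PCR fragments on capillary electrophoresis and normalised to DMSO.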

[3] = ATG_M_32_CIS: Attagene CIS-FACTORIAL HepG2 Assay for M32 Transcription Factor (Internal Marker) (AID 2282949); details: HepG2 Attagene cis-factorial M32 reporter, mRNA; actives raise or lower the signal;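 also: background control marker of the multiplexed CIS panel rather than a real target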
In short: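 Using DMSO as baseline, bidirectional curve fits were applied to reporter mRNA signals. These came from transiently transfected HepG2 cells exposed for 24 h, with RNA analysed by RT-PCR, FAM primer extension, HpaI digestion and CE.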

[4] = ATG_M_06_CIS: Attagene CIS-FACTORIAL HepG2 Assay for M06 Transcription Factor (Internal Marker) (AID 2282950); details: HepG2 Attagene CIS-FACTORIAL M06 internal marker reporter; actives raise or lower the signal
In short: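 HepG2 liver cells, 24 h exposure. Reporter transcripts from transfected cis-element constructs quantified by RT-PCR/capillary electrophoresis fluorescence. Bidirectional curve fit against DMSO.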

[5] = target: Hepatocyte nuclear factor 6 (Homo sapiens) (UniProt Q9UBC0); assay: ATG_HNF6_CIS: Attagene CIS-FACTORIAL HepG2 Assay for human Hepatocyte Nuclear Factor 6 (HNF6) (AID 2282952); details: HepG2 Attagene cis-factorial HNF6 reporter transcription; actives raise or lower the signal
Chain of Hepatocyte nuclear factor 6 (Homo sapiens) (Q9UBC0 whole entry, looked up, the tested form may be a part): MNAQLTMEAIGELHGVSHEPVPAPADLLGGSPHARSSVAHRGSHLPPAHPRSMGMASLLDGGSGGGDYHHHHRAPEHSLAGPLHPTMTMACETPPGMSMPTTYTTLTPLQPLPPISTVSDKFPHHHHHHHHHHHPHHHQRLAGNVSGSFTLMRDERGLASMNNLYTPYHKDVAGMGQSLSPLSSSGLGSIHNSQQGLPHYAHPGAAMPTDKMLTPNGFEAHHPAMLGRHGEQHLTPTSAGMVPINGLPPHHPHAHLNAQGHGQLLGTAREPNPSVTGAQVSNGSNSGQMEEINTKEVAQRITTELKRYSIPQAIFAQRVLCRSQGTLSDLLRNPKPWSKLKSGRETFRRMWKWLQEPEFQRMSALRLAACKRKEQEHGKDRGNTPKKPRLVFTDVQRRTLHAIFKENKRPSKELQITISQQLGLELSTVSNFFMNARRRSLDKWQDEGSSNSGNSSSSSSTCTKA
In short: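 First, HepG2 cells were transfected with the multiplexed cis reporter library and dosed with chemical for 24 h. Next, RNA was reverse-transcribed, PCR-amplified and fluorescently labelled. Finally, HpaI-digested fragments were read by capillary electrophoresis.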

[6] = target: Heat shock factor protein 1 (Homo sapiens) (UniProt Q00613); assay: ATG_HSE_CIS: Attagene CIS-FACTORIAL HepG2 Assay for human Heat Shock Transcription Factor 1 (HSE) (AID 2282953); details: HepG2 HSE cis-reporter, Attagene RNA transcription; actives raise or lower the signal
Chain of Heat shock factor protein 1 (Homo sapiens) (Q00613 whole entry, looked up, the tested form may be a part): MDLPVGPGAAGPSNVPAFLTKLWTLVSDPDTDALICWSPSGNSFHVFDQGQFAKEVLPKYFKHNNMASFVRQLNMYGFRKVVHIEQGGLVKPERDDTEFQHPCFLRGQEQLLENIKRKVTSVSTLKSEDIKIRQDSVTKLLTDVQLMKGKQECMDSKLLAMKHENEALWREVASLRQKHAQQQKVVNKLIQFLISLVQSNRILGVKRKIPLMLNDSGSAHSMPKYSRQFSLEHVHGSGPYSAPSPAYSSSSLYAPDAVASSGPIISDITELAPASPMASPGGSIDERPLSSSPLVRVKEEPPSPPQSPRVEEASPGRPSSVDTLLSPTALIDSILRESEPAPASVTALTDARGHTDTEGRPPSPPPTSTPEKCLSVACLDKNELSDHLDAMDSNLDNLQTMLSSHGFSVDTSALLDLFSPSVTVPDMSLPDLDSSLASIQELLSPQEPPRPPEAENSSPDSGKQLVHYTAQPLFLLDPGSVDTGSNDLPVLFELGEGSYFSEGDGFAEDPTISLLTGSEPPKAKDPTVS
In short: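 Endogenous transcription factor activity captured via cis-promoter reporter units transfected into HepG2; treatment lasted 24 h. Fluorescence intensity of reporter fragments analysed with bidirectional curve fitting, DMSO baseline.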

[7] = ATG_MRE_CIS: Attagene CIS-FACTORIAL HepG2 Assay for human Metal Responsive Element (MRE) (AID 2282954); details: HepG2 MRE cis-reporter transcription, Attagene multiplex; actives raise or lower the signal
In short: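 RT-PCR/capillary electrophoresis readout of reporter mRNA, 24 h post-dosing, in HepG2 cells transfected with multiplexed cis-regulated reporter constructs. Gain or loss of signal fitted bidirectionally against DMSO baseline.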

[8] = ATG_PBREM_CIS: Attagene CIS-FACTORIAL HepG2 Assay for human Phenobarbital-responsive Enhancer Module (PBREM) (AID 2282955); details: HepG2 PBREM cis-reporter, Attagene multiplexed transcription; actives raise or lower the signal
In short: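 HepG2 cells transiently transfected with multiple cis-regulated reporter units measure endogenous transcription factor activity; 24 h compound exposure. Reporter mRNA quantified by RT-PCR, fluorescent labelling, HpaI digestion and capillary electrophoresis; bidirectional fit versus DMSO.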

[9] = target: Paired box protein Pax-6 (Homo sapiens) (UniProt P26367); assay: ATG_Pax6_CIS: Attagene CIS-FACTORIAL HepG2 Assay for human Paired Box 6 (PAX6) (AID 2282956); details: HepG2 CIS-FACTORIAL PAX6 reporter transcription, RNA readout; actives raise or lower the signal
Chain of Paired box protein Pax-6 (Homo sapiens) (P26367 whole entry, looked up): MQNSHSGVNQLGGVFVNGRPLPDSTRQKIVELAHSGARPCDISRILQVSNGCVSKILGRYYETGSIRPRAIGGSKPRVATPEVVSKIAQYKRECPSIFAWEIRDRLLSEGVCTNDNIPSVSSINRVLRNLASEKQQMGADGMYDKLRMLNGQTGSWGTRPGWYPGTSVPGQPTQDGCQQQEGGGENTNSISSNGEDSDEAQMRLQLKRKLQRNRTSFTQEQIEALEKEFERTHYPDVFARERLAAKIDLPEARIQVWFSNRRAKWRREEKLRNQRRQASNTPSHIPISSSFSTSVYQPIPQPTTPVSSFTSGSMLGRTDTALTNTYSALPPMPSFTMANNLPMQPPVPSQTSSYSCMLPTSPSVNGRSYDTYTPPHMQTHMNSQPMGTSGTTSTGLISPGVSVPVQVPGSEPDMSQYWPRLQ
In short: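 Values derive from bidirectional curve fitting of reporter mRNA signal relative to DMSO. HepG2 cells bearing transfected cis-regulated MRTUs were exposed for 24 h; transcripts were read by RT-PCR and capillary electrophoresis.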

[10] = ATG_PXRE_CIS: Attagene CIS-FACTORIAL HepG2 Assay for human Pregnane X Receptor Element (PXRE) (AID 2282957); details: HepG2 Attagene CIS-FACTORIAL PXRE reporter, mRNA; actives raise or lower the signal
In short: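 After a 24 h chemical incubation, total RNA from transfected HepG2 cells was reverse-transcribed and reporter cDNA amplified, FAM-labeled, HpaI-digested and sized by capillary electrophoresis. DMSO served as baseline for bidirectional curve fitting.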

[11] = ATG_PPRE_CIS: Attagene CIS-FACTORIAL HepG2 Assay for human Peroxisome Proliferator-activated Response Element (PPRE) (AID 2282958); details: HepG2 PPRE cis-element reporter, Attagene transcription factor profiling; actives raise or lower the signal
In short: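 HepG2 cells are transiently transfected with multiplexed cis-promoter reporter units to report endogenous PPAR activity. After 24 h dosing, reporter mRNA is read by RT-PCR and capillary electrophoresis. Fitting is bidirectional against DMSO.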

[12] = ATG_RORE_CIS: Attagene CIS-FACTORIAL HepG2 Assay for human RAR-related Orphan Receptor Element (RORE) (AID 2282959); details: HepG2 Attagene cis-factorial RORE reporter, mRNA; actives raise or lower the signal
In short: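 HepG2 cells carrying transiently transfected cis-regulated reporter units; RORE-driven reporter mRNA quantified 24 h post-dosing by RT-PCR, 6-FAM primer extension, HpaI digestion and capillary electrophoresis. Bidirectional fit versus DMSO.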

[13] = ATG_Sox_CIS: Attagene CIS-FACTORIAL HepG2 Assay for human SRY-box transcription factor (SOX) (AID 2282960); details: HepG2 Attagene cis-factorial SOX reporter, mRNA; actives raise or lower the signal
In short: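 HepG2 cells transiently transfected with multiple cis-regulated reporter units, then dosed for 24 h. Reporter mRNA quantified by RT-PCR, fluorescent labelling, HpaI digestion and capillary electrophoresis; bidirectional fit versus DMSO.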

[14] = target: Transcription factor Sp1 (Homo sapiens) (UniProt P08047); assay: ATG_Sp1_CIS: Attagene CIS-FACTORIAL HepG2 Assay for human Specificity Protein 1 (Sp1) (AID 2282961); details: HepG2 Sp1 cis-reporter transcription, actives raise or lower the signal
Chain of Transcription factor Sp1 (Homo sapiens) (P08047 whole entry, looked up): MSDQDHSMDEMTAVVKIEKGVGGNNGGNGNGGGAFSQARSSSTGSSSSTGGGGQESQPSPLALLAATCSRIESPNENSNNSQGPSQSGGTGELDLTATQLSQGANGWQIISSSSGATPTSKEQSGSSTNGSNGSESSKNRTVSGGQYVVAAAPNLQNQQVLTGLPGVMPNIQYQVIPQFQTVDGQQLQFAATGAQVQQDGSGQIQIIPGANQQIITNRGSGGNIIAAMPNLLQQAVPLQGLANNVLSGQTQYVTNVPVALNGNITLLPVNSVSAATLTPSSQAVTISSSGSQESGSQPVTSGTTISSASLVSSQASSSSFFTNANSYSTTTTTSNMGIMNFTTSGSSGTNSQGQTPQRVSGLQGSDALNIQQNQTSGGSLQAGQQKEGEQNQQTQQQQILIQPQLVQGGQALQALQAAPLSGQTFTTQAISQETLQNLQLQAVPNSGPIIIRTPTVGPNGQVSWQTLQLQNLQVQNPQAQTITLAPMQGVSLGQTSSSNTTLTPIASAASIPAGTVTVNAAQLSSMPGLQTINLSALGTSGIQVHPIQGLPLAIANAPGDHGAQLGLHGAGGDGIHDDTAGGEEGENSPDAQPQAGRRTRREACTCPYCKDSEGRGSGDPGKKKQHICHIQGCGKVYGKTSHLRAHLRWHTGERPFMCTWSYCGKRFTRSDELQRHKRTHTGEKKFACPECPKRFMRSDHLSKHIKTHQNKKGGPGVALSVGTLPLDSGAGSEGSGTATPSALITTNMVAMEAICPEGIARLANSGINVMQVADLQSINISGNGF
In short: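 HepG2 cells transiently transfected with multiplexed cis-regulated reporter constructs, chemical exposure 24 h. Reporter mRNA quantified by RT-PCR with capillary electrophoresis; bidirectional fit relative to DMSO.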

[15] = ATG_SREBP_CIS: Attagene CIS-FACTORIAL HepG2 Assay for human Sterol Regulatory Element Binding (SREBP) (AID 2282962); details: HepG2 Attagene cis-factorial SREBP reporter, mRNA; actives raise or lower the signal
In short: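 Values derive from bidirectional curve fitting with DMSO as baseline. The underlying measurement is reporter mRNA from cis-element-regulated units in transiently transfected HepG2, quantified by RT-PCR and capillary electrophoresis after 24 h exposure.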

[16] = target: Signal transducer and activator of transcription 3 (Homo sapiens) (UniProt P40763); assay: ATG_STAT3_CIS: Attagene CIS-FACTORIAL HepG2 Assay for human Signal Transducer and Activator of Transcription 3 (STAT3) (AID 2282963); details: HepG2, Attagene cis-factorial STAT3 reporter transcription; actives raise or lower the signal
Chain of Signal transducer and activator of transcription 3 (Homo sapiens) (P40763 whole entry, looked up, the tested form may be a part): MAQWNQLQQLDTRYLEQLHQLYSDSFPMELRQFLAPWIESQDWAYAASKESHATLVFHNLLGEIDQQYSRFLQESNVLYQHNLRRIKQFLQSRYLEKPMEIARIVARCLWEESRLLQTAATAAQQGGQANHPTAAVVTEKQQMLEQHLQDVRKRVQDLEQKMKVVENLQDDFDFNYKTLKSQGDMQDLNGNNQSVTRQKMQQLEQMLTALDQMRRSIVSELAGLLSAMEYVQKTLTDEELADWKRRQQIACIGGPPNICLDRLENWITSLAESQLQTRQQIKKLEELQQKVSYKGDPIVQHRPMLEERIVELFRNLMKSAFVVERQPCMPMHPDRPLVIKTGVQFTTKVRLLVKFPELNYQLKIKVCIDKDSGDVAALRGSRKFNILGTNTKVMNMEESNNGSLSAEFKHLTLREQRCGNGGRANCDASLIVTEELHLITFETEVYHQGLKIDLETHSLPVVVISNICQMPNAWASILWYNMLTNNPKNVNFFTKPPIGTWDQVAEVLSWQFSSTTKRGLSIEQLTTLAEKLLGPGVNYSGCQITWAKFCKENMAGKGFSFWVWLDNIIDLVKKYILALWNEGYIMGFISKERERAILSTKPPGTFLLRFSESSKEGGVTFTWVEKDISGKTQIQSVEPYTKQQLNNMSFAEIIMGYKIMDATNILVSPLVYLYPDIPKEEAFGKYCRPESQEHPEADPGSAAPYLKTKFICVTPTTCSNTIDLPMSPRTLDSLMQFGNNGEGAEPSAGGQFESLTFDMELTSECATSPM
In short: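 Readout: fluorescent reporter mRNA fragments resolved by capillary electrophoresis. Setup: HepG2 transfected with MRTUs reporting endogenous transcription-factor activity, dosed 24 h. Gain or loss of signal fitted bidirectionally against DMSO control.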

[17] = ATG_TA_CIS: Attagene CIS-FACTORIAL HepG2 Assay for human TA Basal Promoter (AID 2282964); details: HepG2 Attagene CIS-factorial TA basal promoter reporter; actives raise or lower the signal
In short: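 Fluorescence from labelled RT-PCR reporter fragments, separated by capillary electrophoresis, gives the signal. Cells: HepG2 transiently carrying multiple reporter units, 24 h chemical dosing. Gain or loss relative to DMSO.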

[18] = ATG_TCF_b_cat_CIS: Attagene CIS-FACTORIAL HepG2 Assay for human T-Cell-Factor with beta-catenin (TCF/b-cat) (AID 2282965); details: HepG2 TCF/beta-catenin cis-reporter transcription, actives raise or lower the signal
In short: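 HepG2 cells transiently transfected with cis-promoter-driven multiplexed reporter units; reporter mRNA measured 24 h after dosing by RT-PCR, FAM labelling, HpaI digestion and capillary electrophoresis. Bidirectional fitting relative to DMSO baseline.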

[19] = ATG_TAL_CIS: Attagene CIS-FACTORIAL HepG2 Assay for human TAL Basal Promoter (AID 2282966); details: HepG2 Attagene cis-factorial TAL promoter reporter; actives raise or lower the signal;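 also: background control endpoint measuring basal TAL promoter reporter mRNA not a specific factor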
In short: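 Basal-promoter background-control endpoint from a multiplexed HepG2 reporter panel. Cells were exposed 24 h, then reporter mRNA was read by RT-PCR/CE fluorescence and fitted in both directions relative to DMSO.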

[20] = target: Hypoxia-inducible factor 1-alpha (Homo sapiens) (UniProt Q16665); assay: ATG_HIF1a_CIS: Attagene CIS-FACTORIAL HepG2 Assay for human Hypoxia Inducible Factor 1 (HIF1A) (AID 2282951); details: HepG2 Attagene cis-factorial HIF1a reporter transcription; actives raise or lower the signal
Chain of Hypoxia-inducible factor 1-alpha (Homo sapiens) (Q16665 whole entry, looked up): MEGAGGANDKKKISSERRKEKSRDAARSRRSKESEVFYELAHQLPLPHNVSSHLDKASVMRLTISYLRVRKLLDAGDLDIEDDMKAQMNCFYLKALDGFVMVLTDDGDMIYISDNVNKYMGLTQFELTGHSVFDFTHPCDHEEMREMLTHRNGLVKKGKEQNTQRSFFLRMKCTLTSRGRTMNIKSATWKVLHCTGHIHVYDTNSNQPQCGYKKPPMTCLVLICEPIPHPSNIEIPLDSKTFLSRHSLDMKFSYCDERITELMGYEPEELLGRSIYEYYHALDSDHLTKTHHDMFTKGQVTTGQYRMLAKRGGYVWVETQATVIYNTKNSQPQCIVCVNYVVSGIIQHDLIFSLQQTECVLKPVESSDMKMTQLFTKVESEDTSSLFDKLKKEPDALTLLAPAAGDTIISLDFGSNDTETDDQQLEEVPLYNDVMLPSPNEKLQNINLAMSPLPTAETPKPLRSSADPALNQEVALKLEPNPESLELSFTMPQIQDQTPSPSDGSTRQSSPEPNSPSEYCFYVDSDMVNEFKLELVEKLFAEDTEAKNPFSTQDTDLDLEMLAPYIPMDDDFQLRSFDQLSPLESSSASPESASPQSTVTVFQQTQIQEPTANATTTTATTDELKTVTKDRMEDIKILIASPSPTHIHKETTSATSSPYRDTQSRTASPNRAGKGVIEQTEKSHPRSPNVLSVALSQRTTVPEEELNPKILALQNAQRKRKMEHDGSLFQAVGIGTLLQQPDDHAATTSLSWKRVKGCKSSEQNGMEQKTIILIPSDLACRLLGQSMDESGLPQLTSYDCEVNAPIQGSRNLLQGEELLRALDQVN
In short: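 HepG2 cells transiently transfected with multiple cis-regulated reporter transcription units measure endogenous transcription factor activity. After 24 h exposure, reporter mRNA is quantified by RT-PCR with 6-FAM labelling, HpaI digestion and capillary electrophoresis. Bidirectional fitting against DMSO.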

Measured: AC50

COC(=O)c1c(Cl)c(Cl)c(C(=O)OC)c(Cl)c1Cl
active: [10] 25.8 µM
not listed: [20]
inactive: all other assays above

CC[C@H]1CC[C@H](NCc2cc3c(cc2OC)[C@H]2C[C@H]2C(=O)N3C)[C@H](c2ccccc2)N1
active: [1] 69 µM | [2] 80.9 µM | [6] 71.5 µM | [7] 114 µM | [10] 4.91 µM | [11] 75.6 µM | [14] 47.5 µM | [15] 36.6 µM | [18] 100 µM
inactive: [3] | [4] | [20] | [5] | [9] | [12] | [16] | [17] | [19]

Oc1ccc2c(c1)-c1ccccc1C2
active: [2] 100 µM | [6] 26.5 µM | [7] 40.8 µM | [8] 59.6 µM | [9] 33.5 µM | [11] 46.4 µM | [12] 24.7 µM | [13] 54.2 µM | [14] 11.9 µM | [17] 37.2 µM | [18] 3.93 µM
inactive: [1] | [3] | [4] | [20] | [10] | [15] | [16] | [19]

O=C(CCCCCCCCc1cccnc1)N1CCC(C=C(c2ccccc2)c2ccccc2)CC1
active: [2] 16.7 µM | [4] 59.8 µM | [20] 1.37 µM | [6] 15.9 µM | [7] 2.78 µM | [9] 9.32 µM | [10] 0.438 µM | [11] 1.07 µM | [14] 8.56 µM | [15] 8.12 µM | [16] 19.5 µM | [17] 16.1 µM | [18] 8.08 µM
inactive: [1] | [3] | [13] | [19]

CN(C)c1ccc(N=NS(=O)(=O)O)cc1
active: [20] 40.9 µM | [12] 38.6 µM
not listed: [6] | [11]
inactive: all other assays above

O=P(OC(CCl)CCl)(OC(CCl)CCl)OC(CCl)CCl
inactive: [3] | [4] | [11] | [13] | [14] | [17] | [19]
active: [1] 153 µM | [2] 23.2 µM | [20] 36.3 µM | [6] 151 µM | [7] 107 µM | [9] 46.9 µM | [10] 0.371 µM | [15] 24.4 µM | [16] 188 µM | [18] 100 µM
